Sampled rows, rich in hits. Any-hit rate of the full collection: about 3.7%.
PfHsp90 set2: inhibits growth of yeast expressing Plasmodium falciparum Hsp90; S. cerevisiae expressing PfHsp90, BacTiter-Glo ATP, 48 h; yeast lacking PDR1 and PDR3 efflux regulators; inhibition, % at 9.4 µM; 0.32% of 310,000 active; AID 504621;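 active = every replicate shows inhibition above about 80%, whatever the replicate mean, limit read from the data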;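 also: 0% = DMSO neutral controls and 100% = 20 µM radicicol positive controls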
TIM10 inh: inhibits growth of TIM10 yeast strain | S. cerevisiae TIM10 strain growth, BacTiter-Glo luminescence, 24 h | inhibition, % at 10 µM | 1.4% of 330,000 active | AID 463195;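 active = inhibition of 40% or more at the single tested concentration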;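 also: wild-type TIM10 isogenic control strain grown at permissive 25 °C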
V-ATPase pHluor: alters yeast V-ATPase proton transport; 0.37% of 350,000 active; S. cerevisiae, pHLuorin cytosolic pH fluorescence; response, % at 10 µM; in the data active = response mostly above about 7.3%, no sharp cut-off; inactive = mostly below about 5.4%; also: actives read high
tim23-1 inh: inhibits growth of tim23-1 mutant yeast. inhibition, % at 20 µM. S. cerevisiae tim23-1 growth, BacTiter-Glo luminescence, 24 h. 1.3% of 330,000 active. AID 463212;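 active = growth inhibition of the mutant yeast at or above 50%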;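 also: temperature-sensitive mutant grown at 25 °C; plate controls were DMSO-treated mutant yeast for no effect and medium wells lacking yeast for full effect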
tim10-1 inh: growth inhibitors of tim10-1 mutant yeast; S. cerevisiae tim10-1 ts strain growth, BacTiter-Glo, 24 h; inhibition, % at 20 µM; 2.2% of 330,000 active; AID 463190;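 active = inhibition of at least 40%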;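 also: mutant grown at 25 °C; 0% = DMSO wells with yeast and 100% = wells holding no yeast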
tim10 confirm: confirmation of TIM10 yeast growth inhibitors | shares compounds with TIM10 inh | S. cerevisiae tim10 strain growth, BacTiter-Glo luminescence, 24 h | inhibition, % at 10 µM | 63% of 4,600 active | AID 463215;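 active = inhibition of yeast growth at or above a set limit in either of two replicates at 10 µM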;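 also: this counterscreen used the strain with wild-type TIM10; 0% = yeast with DMSO and 100% = medium wells lacking yeast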
Starred values were filed as active, the others as inactive.

How did Nc1ccc(C(=O)OCc2nc3c(ccc4ccccc43)[nH]2)cc1 do in these assays?
PfHsp90 set2: -15; TIM10 inh: 48*; V-ATPase pHluor: 5; tim23-1 inh: 35; tim10-1 inh: 30; tim10 confirm: -3

What do the screens show for `N#CC1=C(N)Oc2n[nH]c(-c3cccs3)c2C1c1cccs1` (configuration not stated)?
PfHsp90 set2: -9; TIM10 inh: 46*; V-ATPase pHluor: -1; tim23-1 inh: 0; tim10-1 inh: 34; tim10 confirm: 23

Results for NNC(=O)c1sc2cc(C(F)(F)F)cnc2c1-c1ccccn1 ?
PfHsp90 set2: 10; TIM10 inh: 11; V-ATPase pHluor: -1; tim23-1 inh: 4; tim10-1 inh: 2

What do the screens show for `Cc1nn(-c2cccc(Cl)c2)c2c1C(c1ccncc1)C(C#N)=C(N)O2` (configuration not stated)?
TIM10 inh: 28; V-ATPase pHluor: 1; tim23-1 inh: 15; tim10-1 inh: 36

What do the screens show for `COc1cccc(-c2cc(C(=O)N3CCN(C(c4ccccc4)c4ccccc4)CC3)no2)c1`?
PfHsp90 set2: -20; TIM10 inh: 57*; V-ATPase pHluor: -1; tim23-1 inh: 30; tim10-1 inh: 40; tim10 confirm: 44*

How did COc1cccc(-c2cc(=O)c3cc(NC(=O)c4ccc(N(C)C)cc4)ccc3[nH]2)c1 do in these assays?
TIM10 inh: 67*; tim23-1 inh: -3; tim10-1 inh: -11; tim10 confirm: -10

What do the screens show for `CCN1CCN(c2nc3sc4c(c3c3ncnn23)CC(C)CC4)CC1` (configuration not stated)?
PfHsp90 set2: -2; TIM10 inh: 12; V-ATPase pHluor: -2; tim23-1 inh: 24; tim10-1 inh: 21

How did C=C(C)COc1ccc(-c2[nH]ncc2-c2ccc(Br)cc2)c(O)c1 do in these assays?
PfHsp90 set2: 6; TIM10 inh: 49*; V-ATPase pHluor: 5; tim23-1 inh: 27; tim10-1 inh: -7; tim10 confirm: -18

What do the screens show for `S=c1[nH]nc(COc2ccc(Cl)cc2)n1C1CCCCC1`?
PfHsp90 set2: -43; TIM10 inh: 40*; V-ATPase pHluor: 2; tim23-1 inh: 26; tim10-1 inh: 32; tim10 confirm: 9

What do the screens show for `Cc1ccc(NC(=O)CN(C)C(=O)COc2c(Cl)cc(Cl)c3ccc(C)nc23)cc1`?
PfHsp90 set2: 2; TIM10 inh: 40*; V-ATPase pHluor: 0; tim23-1 inh: 47; tim10-1 inh: 34; tim10 confirm: -1

Results for COc1ccc(/C=C/C(=O)NCCCNC(=O)/C=C/c2ccc(OC)c(OC)c2)cc1OC ?
PfHsp90 set2: 4; TIM10 inh: 4; V-ATPase pHluor: -4; tim23-1 inh: 5; tim10-1 inh: -10

What do the screens show for `N#Cc1cccnc1N1CCN(C(=O)c2ccc3c(c2)S(=O)(=O)c2ccccc2C3=O)CC1`?
PfHsp90 set2: 2; TIM10 inh: 6; V-ATPase pHluor: -4; tim23-1 inh: 27; tim10-1 inh: 26

How did C[C@H](NC(=O)N1CCn2c1nc1ccccc12)C(=O)NCc1ccc(F)cc1 do in these assays?
PfHsp90 set2: -14; TIM10 inh: -2; V-ATPase pHluor: 3; tim23-1 inh: 35; tim10-1 inh: 10

What do the screens show for `CN(C(=O)c1cccs1)C1(C)CCS(=O)(=O)C1` (configuration not stated)?
PfHsp90 set2: 4; TIM10 inh: 8; V-ATPase pHluor: 2; tim23-1 inh: -3; tim10-1 inh: -3

How did COC(=O)C1=C(C)N(c2ccccc2)/C(=C/c2cccs2)C1=O do in these assays?
PfHsp90 set2: 30; TIM10 inh: 51*; V-ATPase pHluor: 8; tim23-1 inh: 35; tim10-1 inh: 32; tim10 confirm: 35*

What do the screens show for `Cc1n[nH]c(C)c1CCOc1ccc(C(C)C)cc1`?
PfHsp90 set2: -15; TIM10 inh: 49*; V-ATPase pHluor: 5; tim23-1 inh: 43; tim10-1 inh: 36; tim10 confirm: 30*

What do the screens show for `Cc1ccc2[nH]c(=O)c(COC(=O)C3CCCCC3)cc2c1`?
PfHsp90 set2: 5; TIM10 inh: 29; V-ATPase pHluor: 1; tim23-1 inh: 22; tim10-1 inh: 20

How did COc1cc(C(=S)N2CCN(c3cccc(Cl)c3)CC2)ccc1O do in these assays?
PfHsp90 set2: -31; TIM10 inh: 41*; V-ATPase pHluor: 0; tim23-1 inh: 40; tim10-1 inh: 24; tim10 confirm: 46*

Results for C=CCOC(=O)C1=C(C)NC(=S)NC1/C=C/c1ccccc1 (configuration not stated) ?
PfHsp90 set2: -4; TIM10 inh: 43*; V-ATPase pHluor: 0; tim23-1 inh: 7; tim10-1 inh: 29; tim10 confirm: 1

Results for CCCC(=O)N(CCN1CCOCC1)c1nc2c(OC)ccc(C)c2s1 ?
PfHsp90 set2: -21; TIM10 inh: 3; V-ATPase pHluor: 1; tim23-1 inh: 1; tim10-1 inh: 10

Results for CCc1ccc(NC(=O)CSc2nnc(CNC(=O)c3cccs3)o2)cc1 ?
PfHsp90 set2: -15; TIM10 inh: -4; V-ATPase pHluor: 3; tim23-1 inh: 20; tim10-1 inh: 16

How did Nc1ccc(S(=O)(=O)Nc2nccc(/C=C/c3ccc(Cl)cc3Cl)n2)cc1 do in these assays?
PfHsp90 set2: 1; TIM10 inh: -15; V-ATPase pHluor: 0; tim23-1 inh: 3; tim10-1 inh: 10

How did COc1ccc(/C=C/C(=O)Nc2ccc(S(=O)(=O)Nc3onc(C)c3C)cc2)cc1OC do in these assays?
PfHsp90 set2: -3; TIM10 inh: 9; V-ATPase pHluor: 6; tim23-1 inh: 0; tim10-1 inh: -4

What do the screens show for `O=C(NCC(=O)N1CCN(c2cccc(Cl)c2)CC1)c1ccc(Br)o1`?
PfHsp90 set2: 5; TIM10 inh: 1; V-ATPase pHluor: -2; tim23-1 inh: 15; tim10-1 inh: -9

How did Cc1cc(C)n(-c2nc3ccccc3nc2N2CCC(C)CC2)n1 do in these assays?
TIM10 inh: 42*; V-ATPase pHluor: -3; tim23-1 inh: 24; tim10-1 inh: 25; tim10 confirm: 18

What do the screens show for `COc1ccc(-c2cc(C(=O)N3CCN(c4ccccc4)CC3)no2)cc1OC`?
TIM10 inh: 42*; V-ATPase pHluor: 0; tim23-1 inh: -4; tim10-1 inh: 23; tim10 confirm: 20

What do the screens show for `O=C(NNc1ccccc1[N+](=O)[O-])Nc1cccc(Cl)c1`?
PfHsp90 set2: -1; TIM10 inh: -4; V-ATPase pHluor: -2; tim23-1 inh: 8; tim10-1 inh: 8

How did COc1ccccc1NC(=O)c1cc2c(cc1Cl)N1CCCCCC1=NS2(=O)=O do in these assays?
TIM10 inh: -3; V-ATPase pHluor: 4; tim23-1 inh: 7; tim10-1 inh: 6

Results for CCCCc1ccc(NC(=S)NCCc2ccc(F)cc2)cc1 ?
TIM10 inh: 42*; V-ATPase pHluor: 5; tim23-1 inh: 20; tim10-1 inh: 39; tim10 confirm: 3

What do the screens show for `O=C(NNC(=S)NC1CCCCC1)c1cccc(S(=O)(=O)Nc2ccccc2Cl)c1`?
PfHsp90 set2: -27; TIM10 inh: 41*; V-ATPase pHluor: 0; tim23-1 inh: 21; tim10-1 inh: 28; tim10 confirm: 41*

Compound activity deposited in PubChem BioAssay by several laboratories.
